Source: PubChem
This is a sample that favours compounds with a hit; in the whole collection about 0.71% have one here.
RGS12 GoLoco inh: RGS12 GoLoco-Gai1 interaction inhibition. P63096. Gai1:RGS12 GoLoco peptide FP, rhodamine, 10 min. Potency, µM (highest dose often 61.6 µM), for inactives: at the highest dose activity, negative = inhibition, hits mostly inhibitors. hit rate 0.44% among 230,000. AID 880; active means well fitted inhibition curve with a large enough effect, not every such curve was filed as active; inactive means no such curve, though single readings can be large or run the other way; further: potency means the concentration at half of the fitted maximal effect; on the % scale 0 is the no-effect control and ±100 the full control effect; nearly all actives have a fitted effect of over 30% in size
Epigenetic reg: epigenetic control regulation, reporter derepression; murine LDR cells, GFP reporter derepression, 30 h; hit rate 0.2% among 280,000; Potency, µM (top dose mostly 53.9 µM), for the others: at the top dose GFP activation, most hits filed as activators; AID 1865; further: potency means the concentration at half of the fitted maximal effect; % of control where 0% means no effect; nearly all actives have a fitted effect of over 60% in size
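Reporter derepression read as number of fluorescent GFP-positive objects, 20-120 um in size, counted by laser-scanning cytometer. Mouse LDR line with an epigenetically silenced CMV-GFP locus; compound incubation 30 h, 37 C.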
TexasRed fluor: Texas Red fluorescence interference in TRb-SRC2 counter-screen. TRb/SRC2 Texas Red total fluorescence interference. Potency, µM (top dose mostly 106 µM), for the others: top-dose fluorescence change, negative = quenching. hit rate 0.29% among 280,000. AID 1479; active means well fitted curve in either direction with a large enough effect; inconclusive means small, poorly fitted or top-dose-only effect; further: potency means the concentration at half of the fitted maximal effect; on the % scale 0 is the no-effect control and ±100 the full control effect
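Human TRβ ligand-binding domain (0.6 uM) and Texas Red SRC2 peptide (20 nM) in Tris buffer with 1 uM T3 and 5% DMSO were incubated with pinned compound for 5 hr at ambient temperature. Total fluorescence was computed as S + 2P (555/632 nm).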
TRb SRC2 PPI: TRbeta-SRC2 interaction inhibition; P10828; TRbeta-SRC2 peptide binding, fluorescence polarization; receptor liganded with 1 µM T3; Potency, µM (top dose mostly 106 µM), for inactives: at the highest dose activity change, negative = inhibition, hits mostly inhibitors; hit rate 0.065% among 280,000; AID 1469;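 further: potency means the concentration at half of the fitted maximal effect; plate controls were bound peptide for no effect and peptide without receptor for full effect; nearly all actives have a fitted effect of over 50% in size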
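Fluorescence polarization of 20 nM Texas Red SRC2 peptide (20-aa NR interaction domain) bound to 0.6 uM human TRb ligand-binding domain, with 1 uM T3, after 5 hr at ambient temperature; inhibition seen as decreased polarization.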
CBFb-RUNX1 inh: blocks binding between human CBF-beta and RUNX1 | 230,000 tested, under 10 active | AlphaScreen CBFb-His/RUNX1-biotin binding, biochemical | Q01196+Q13951 | Potency, µM (highest dose often 59.8 µM), inactives show top-dose activity, negative = inhibition, most hits filed as inhibitors; further: % of control where 0% means no effect
Target sequence (Q01196 whole entry, looked up): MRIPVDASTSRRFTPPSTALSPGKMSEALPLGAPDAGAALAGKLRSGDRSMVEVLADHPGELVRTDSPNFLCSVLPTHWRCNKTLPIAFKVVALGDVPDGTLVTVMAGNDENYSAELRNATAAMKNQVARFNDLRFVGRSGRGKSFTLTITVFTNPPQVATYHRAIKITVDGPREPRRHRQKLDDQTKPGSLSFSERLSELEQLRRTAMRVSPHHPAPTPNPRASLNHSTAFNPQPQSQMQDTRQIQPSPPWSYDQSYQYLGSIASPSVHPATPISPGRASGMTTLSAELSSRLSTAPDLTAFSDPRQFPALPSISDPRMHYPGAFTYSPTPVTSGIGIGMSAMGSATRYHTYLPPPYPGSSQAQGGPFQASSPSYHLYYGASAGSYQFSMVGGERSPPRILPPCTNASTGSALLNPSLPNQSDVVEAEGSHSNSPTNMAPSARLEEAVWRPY
Target sequence (Q13951 whole entry, looked up): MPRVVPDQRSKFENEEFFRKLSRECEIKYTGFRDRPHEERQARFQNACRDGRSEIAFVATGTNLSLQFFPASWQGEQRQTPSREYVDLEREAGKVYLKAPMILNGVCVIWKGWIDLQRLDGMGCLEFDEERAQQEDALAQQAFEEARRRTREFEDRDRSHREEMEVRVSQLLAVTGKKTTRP
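His-tagged CBF-beta and biotinylated RUNX1 (30 nM each) were premixed 20 min at room temperature, exposed to compound for 15 min, then given nickel-chelate and streptavidin AlphaScreen beads (50 ng each). After 90 min, AlphaScreen signal was read.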
* marks the source's active call; other numbers are inactive results; ! = a repeat was not active; [ ] = dose if it differs, or a comment. Unless noted, the call rests on the fitted dose curve; in most records, active means well fitted curve in the direction sought with a large enough effect; inconclusive means small, poorly fitted or top-dose-only effect, or another doubt; inactive means no such curve, though single readings can be large; an effect the other way counts as inactive or inconclusive.

For Cc1cc2nc(C)c(=O)n(C)c2cc1C the results were RGS12 GoLoco inh 1%, Epigenetic reg 1%, TexasRed fluor 0%, TRb SRC2 PPI -1% and CBFb-RUNX1 inh 10%.
For Oc1ccc(CN2CCC(Cc3ccccc3)CC2)c2cccnc12 the results were RGS12 GoLoco inh 12%, Epigenetic reg inconclusive, TexasRed fluor 0% and TRb SRC2 PPI -7%.
For COc1cc(/C=C(\C#N)c2nc3ccccc3o2)ccc1O the results were RGS12 GoLoco inh 98%, Epigenetic reg 2.2µM*, TexasRed fluor -15%, TRb SRC2 PPI 14% and CBFb-RUNX1 inh -2%.
O=c1c2ccccc2sn1-c1cc(S(=O)(=O)N2CCOCC2)ccc1N1CCOCC1 was read as RGS12 GoLoco inh 3.5µM*, Epigenetic reg 1% and CBFb-RUNX1 inh -1%.
CCCn1cc(S(=O)(=O)c2ccc(C)c(C)c2)c(=O)c2cc(F)c(N3CCC(C)CC3)cc21 was read as Epigenetic reg -1%, TexasRed fluor inconclusive and TRb SRC2 PPI -6%.
Screening O=C(O)C1Nc2c(O)cc(Cl)c([N+](=O)[O-])c2C2C=CCC12 (centres undefined) returned RGS12 GoLoco inh 10µM*, Epigenetic reg 5%, TexasRed fluor 13µM*[quencher] and TRb SRC2 PPI inconclusive.
Screening CCCCOCCOCCO returned TexasRed fluor -2%[201 µM] and TRb SRC2 PPI -8%[201 µM].
Cc1ccc(Cl)cc1N1CCN(C(=O)c2ccc(CS(=O)(=O)c3ccc(Br)cc3)o2)CC1 was read as Epigenetic reg 3%, TexasRed fluor 1000µM*[quencher] and TRb SRC2 PPI -7%.
CCCC[n+]1ccn(-c2nc3ccccc3nc2[N-]S(=O)(=O)c2cccs2)c1 was read as RGS12 GoLoco inh 1%, Epigenetic reg 10µM*, TexasRed fluor -1%, TRb SRC2 PPI 4% and CBFb-RUNX1 inh 3%.
Cc1cccc(NC(=O)CN2C(=O)CCc3ccccc32)c1C was read as Epigenetic reg 1%, TexasRed fluor 11µM*[quencher] and TRb SRC2 PPI -16%.
`O=c1oc2ccc3ccccc3c2cc1-c1nnc(-c2ccccc2)o1` gave RGS12 GoLoco inh 9%, Epigenetic reg -1%, TexasRed fluor -2%, TRb SRC2 PPI 7% and CBFb-RUNX1 inh -3%.
Cc1ccc(NC(=O)Cc2ccccc2Cl)cc1S(=O)(=O)N(C)C was read as RGS12 GoLoco inh 11%, Epigenetic reg 1%, TexasRed fluor 0.1µM*[quencher], TRb SRC2 PPI -24%[53 µM] and CBFb-RUNX1 inh -6%.
On1onc2c3cc(-c4ccccc4)nc3ccc21 was read as RGS12 GoLoco inh -4%, Epigenetic reg 16µM*, TexasRed fluor -11%, TRb SRC2 PPI 8% and CBFb-RUNX1 inh -20%.
CCC(=O)Nc1cc2c(cc1C(=O)c1ccccc1)OCCO2 was read as RGS12 GoLoco inh 99%, Epigenetic reg -1%, TexasRed fluor 28µM*[fluorescent], TRb SRC2 PPI inconclusive and CBFb-RUNX1 inh -2%.
COc1ccc(N2CCN(C(=O)c3cccnc3)CC2)c([N+](=O)[O-])c1 was read as RGS12 GoLoco inh 20µM*, Epigenetic reg 0%, TexasRed fluor -3%, TRb SRC2 PPI -2% and CBFb-RUNX1 inh -3%.
For O=C(CCS(=O)(=O)c1ccc(Br)s1)Nc1c(F)cccc1F the results were Epigenetic reg -1%, TexasRed fluor 398µM*[quencher] and TRb SRC2 PPI inconclusive.
`Cc1ccc([N+](=O)[O-])cc1N/C=C1\CCCCC1=O` gave RGS12 GoLoco inh -7%, Epigenetic reg 3.5µM*, TexasRed fluor -1%, TRb SRC2 PPI -17% and CBFb-RUNX1 inh -7%.
For C[N@+]1(CCC(=O)c2ccccc2)CC[C@H]2CC[C@H](C2)C1 the results were RGS12 GoLoco inh -32%[14.2 µM].
For CCc1ccccc1N1C(=O)N(CC(=O)c2ccc(OC)cc2)c2ccccc2S1(=O)=O the results were Epigenetic reg 0%, TexasRed fluor -1% and TRb SRC2 PPI -3%.
CCOC(=O)c1c(C)oc2ncnc(N3CCN(c4ccc(C)cc4C)CC3)c12 was read as Epigenetic reg -2%, TexasRed fluor 1% and TRb SRC2 PPI 4%.
